Of roughly 7,900 targets only a part is listed; those with a hit were picked by preference. About 0.6% of all pairs of compound and target were hits.
Tests used:
Assay in all cases: log2 fold change, soluble protein after heating vs DMSO (PISA); higher = thermal stabilisation; K562 cells, 10 uM, 30 min; active = over 0.2 and 3.5 SD of the protein, either way, in both replicates (recomputed)
[1] = compound: COC1=CC=C(C=C1)CN2C=CC3=C2C=C(C=C3)C(=O)NO
In short: (§1)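 Thermal stability values are relative to control samples and come from duplicates. They are expressed as log2 fold changes. For measurement, K562 cells (2×10^6 cells/mL) received 10 μM compound for 30 min, and aliquots were heated for 3 min over 48°C-58°C, pooled, and extracted at 4°C in PBS with 0.5% NP-40. Soluble protein, the supernatant after 21,000xg for 90 min, was quantified by TMTpro 16plex LC-MS/MS with equalised channel sums.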

[2] = compound: CON(C)C(=O)N1N=C(c2cc(F)ccc2F)S[C@@]1(CCCN)c1ccccc1 [filanesib]
In short: as §1

[3] = compound: COc1cc(C(=O)O)ccc1NC(=O)[C@@H]1N[C@@H](CC(C)(C)C)[C@](C#N)(c2ccc(Cl)cc2F)[C@H]1c1cccc(Cl)c1F [idasanutlin]
In short: as §1

[4] = compound: COc1cc(Nc2ncc3c(n2)-c2ccc(Cl)cc2C(c2c(F)cccc2OC)=NC3)ccc1C(=O)O [alisertib]
In short: as §1

[5] = compound: COc1cc2nc(-c3cc(F)ccc3O)nc(N[C@@H]3CNC[C@H]3C(C)(C)O)c2cc1OC
In short: as §1

[6] = compound: COc1cc2ncnc(Nc3ccc(F)c(Cl)c3)c2cc1OCCCN1CCOCC1 [gefitinib]
In short: as §1

[7] = compound: COc1cccc2cc(-c3nc([C@H]4CC[C@H](C(=O)O)CC4)n4ncnc(N)c34)[nH]c12
In short: as §1

[8] = compound: CS(=O)(=O)CCNCc1ccc(-c2ccc3ncnc(Nc4ccc(OCc5cccc(F)c5)c(Cl)c4)c3c2)o1 [lapatinib]
In short: as §1

[9] = compound: CS(=O)(=O)N1CCN(Cc2cc3nc(-c4cccc5[nH]ncc45)nc(N4CCOCC4)c3s2)CC1 [pictilisib]
In short: as §1

[10] = compound: CO[C@H]1C[C@@H]2CC[C@@H](C)[C@@](O)(O2)C(=O)C(=O)N2CCCC[C@H]2C(=O)O[C@H]([C@H](C)C[C@@H]2CC[C@H](n3cnnn3)[C@H](OC)C2)CC(=O)[C@H](C)/C=C(\C)[C@@H](O)[C@@H](OC)C(=O)[C@H](C)C[C@H](C)/C=C/C=C/C=C/1C [zotarolimus]
In short: as §1

Measured: log2 fold change

COPS3 isoform 2 (UniProt Q9UNS2)
inactive: [1] -0.144 | [2] 0.157 | [3] 0.138 | [4] -0.008 | [5] 0.321 | [6] 0.005 | [7] 0.083 | [8] -0.211 | [9] 0.128

COG2 (UniProt Q14746)
active: [7] 0.631
inactive: [1] -0.006 | [2] 0.25 | [10] -0.048 | [3] -0.053 | [4] 0.58 | [6] -0.187

CFAP36 isoform 2 (UniProt Q96G28)
inactive: [1] 0.12 | [2] 0.055 | [10] 0.162 | [3] -0.02 | [4] -0.049 | [5] 0.001 | [7] 0.019 | [8] 0.082 | [9] 0.241

CCDC167 (UniProt Q9P0B6)
inactive: [1] -0.054 | [2] -0.024 | [10] -0.027 | [4] -0.068 | [5] -0.148 | [6] -0.021 | [7] -0.105 | [8] 0.016 | [9] 0.047

CASP10 isoform 4 (UniProt Q92851)
inactive: [1] 0.012 | [2] 0.078 | [10] 0.062 | [3] -0.049 | [4] 0.009 | [5] -0.089 | [6] -0.036 | [7] -0.128 | [8] -0.047 | [9] 0.079

CLASP2 (UniProt O75122)
inactive: [1] 0.015 | [10] 0.235 | [3] 0.101 | [4] -0.025 | [5] 0.125 | [6] 0.071 | [7] 0.072 | [8] 0.032

CAV2 (UniProt P51636)
Sequence of UniProt P51636 (P51636 whole entry, looked up): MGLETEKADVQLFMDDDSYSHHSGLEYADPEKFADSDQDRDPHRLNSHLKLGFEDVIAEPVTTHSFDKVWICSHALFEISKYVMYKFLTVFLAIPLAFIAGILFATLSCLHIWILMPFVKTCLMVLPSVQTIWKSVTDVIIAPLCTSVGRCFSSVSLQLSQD
inactive: [1] -0.046 | [2] 0.131 | [3] 0 | [4] -0.083 | [5] -0.011 | [6] 0.137 | [7] 0.026 | [8] -0.018 | [9] 0.031

CEP128 (UniProt Q6ZU80)
inactive: [1] -0.269 | [2] 0.031 | [10] -0.101 | [3] -0.103 | [5] 0.076 | [7] -0.381 | [8] -0.198
active: [4] 0.677

CDK11B (UniProt P21127)
inactive: [1] -0.253 | [2] -0.009 | [10] -0.046 | [3] -0.094 | [4] 0.011 | [5] 0.151 | [6] 0.095 | [7] 0.097 | [8] -0.069 | [9] -0.057

CRTC1 isoform 2 (UniProt Q6UUV9)
active: [1] -0.39
inactive: [2] -0.002 | [3] -0.021 | [5] 0.138 | [8] 0.028 | [9] -0.013

CIR1 (UniProt Q86X95)
inactive: [1] -0.022 | [2] 0.247 | [10] -0.064 | [3] 0.161 | [4] -0.081 | [5] -0.019 | [7] -0.024 | [8] 0.078 | [9] -0.365

C15orf41 (UniProt Q9Y2V0)
inactive: [1] -0.057 | [2] -0.021 | [10] -0.096 | [3] -0.023 | [5] 0.011 | [8] -0.018 | [9] 0.047

CAB39L (UniProt Q9H9S4)
inactive: [1] -0.063 | [2] -0.07 | [3] -0.052 | [5] 0.07 | [8] 0.057 | [9] 0.029

COX7C (UniProt P15954)
Sequence of UniProt P15954 (P15954 whole entry, looked up): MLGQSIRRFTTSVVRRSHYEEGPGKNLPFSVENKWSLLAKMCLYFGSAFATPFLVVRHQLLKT
inactive: [1] 0.12 | [2] 0.009 | [3] 0.114 | [4] -0.016 | [5] -0.069 | [6] 0.059 | [7] -0.053 | [8] 0.008 | [9] -0.288

CRYM-AS1 (UniProt A6NIL9)
inactive: [1] 0.159 | [2] 0.047 | [10] 0.146 | [3] -0.364 | [4] 0.037 | [6] -0.16 | [7] -0.041 | [9] 0.109

CCM2 isoform 2 (UniProt Q9BSQ5)
inactive: [1] -0.093 | [2] 0.026 | [10] 0.057 | [4] -0.04 | [5] 0.154 | [7] 0.056 | [8] 0.006 | [9] 0.022

CKB (UniProt P12277)
inactive: [1] -0.031 | [2] -0.097 | [10] 0.061 | [3] -0.047 | [4] -0.093 | [5] -0.007 | [6] 0.002 | [7] 0.01 | [8] 0.016 | [9] 0.022

CDK17 isoform 2 (UniProt Q00537)
inactive: [1] -0.031 | [2] -0.024 | [10] -0.208 | [3] 0.03 | [4] 0.508 | [5] 0.051 | [7] 0.103 | [8] 0.049 | [9] 0.158

CASP8 isoform 9 (UniProt Q14790)
inactive: [1] -0.087 | [2] -0.017 | [3] -0.086 | [4] -0.107 | [5] 0.023 | [6] -0.153 | [7] 0.044 | [8] -0.028 | [9] 0.127

CSNK1A1 (UniProt P48729)
Sequence of UniProt P48729 (P48729 whole entry, looked up): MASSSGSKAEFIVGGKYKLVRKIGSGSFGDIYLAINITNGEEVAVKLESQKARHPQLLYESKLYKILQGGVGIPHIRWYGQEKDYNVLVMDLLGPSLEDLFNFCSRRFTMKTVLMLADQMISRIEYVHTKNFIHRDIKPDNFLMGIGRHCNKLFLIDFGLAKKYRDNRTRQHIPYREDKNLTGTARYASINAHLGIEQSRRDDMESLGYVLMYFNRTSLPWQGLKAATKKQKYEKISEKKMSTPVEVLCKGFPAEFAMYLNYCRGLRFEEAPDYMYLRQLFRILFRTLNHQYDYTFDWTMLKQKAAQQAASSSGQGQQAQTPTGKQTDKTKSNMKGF
inactive: [1] 0.147 | [2] 0.08 | [10] 0.024 | [3] 0.094 | [5] -0.214 | [6] -0.106 | [7] -0.036 | [8] 0.019 | [9] 0.024

CHMP4B (UniProt Q9H444)
Sequence of UniProt Q9H444 (Q9H444 whole entry, looked up): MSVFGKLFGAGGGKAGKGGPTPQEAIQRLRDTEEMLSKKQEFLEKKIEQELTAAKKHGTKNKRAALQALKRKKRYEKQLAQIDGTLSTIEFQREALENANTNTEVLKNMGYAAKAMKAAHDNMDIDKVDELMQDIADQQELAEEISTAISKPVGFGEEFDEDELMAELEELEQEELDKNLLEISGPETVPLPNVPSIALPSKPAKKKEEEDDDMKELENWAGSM
inactive: [1] -0.101 | [2] -0.106 | [10] -0.015 | [3] 0.034 | [4] -0.036 | [5] 0.044 | [6] -0.005 | [7] 0.08 | [8] -0.09 | [9] -0.094

CCDC82 (UniProt Q8N4S0)
inactive: [1] -0.356 | [10] 0.013 | [3] 0 | [4] 0.034 | [5] -0.013 | [6] 0.052 | [7] -0.102 | [8] 0.043

C6orf120 (UniProt Q7Z4R8)
inactive: [1] 0.003 | [2] -0.053 | [5] -0.135 | [6] -0.008 | [8] -0.114

COX17 (UniProt Q14061)
Sequence of UniProt Q14061 (Q14061 whole entry, looked up): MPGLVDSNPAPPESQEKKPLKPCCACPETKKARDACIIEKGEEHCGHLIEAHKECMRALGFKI
inactive: [1] 0.183 | [2] -0.059 | [10] 0.034 | [3] 0.059 | [4] -0.112 | [6] -0.055 | [7] 0.02 | [9] 0.092

CCNC (UniProt P24863)
Sequence of UniProt P24863 (P24863 whole entry, looked up): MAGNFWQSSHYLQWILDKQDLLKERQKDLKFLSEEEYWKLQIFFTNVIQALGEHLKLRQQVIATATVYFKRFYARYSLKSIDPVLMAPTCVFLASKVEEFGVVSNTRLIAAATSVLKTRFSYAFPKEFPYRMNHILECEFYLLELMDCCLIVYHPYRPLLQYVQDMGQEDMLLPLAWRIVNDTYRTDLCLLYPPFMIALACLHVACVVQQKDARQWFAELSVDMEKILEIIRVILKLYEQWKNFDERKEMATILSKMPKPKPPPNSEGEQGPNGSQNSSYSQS
inactive: [1] -0.198 | [2] 0.013 | [10] -0.026 | [3] -0.156 | [4] -0.036 | [7] 0.013 | [9] 0.079

CRLS1 (UniProt Q9UJA2)
inactive: [1] 0.044 | [2] -0.125 | [10] 0.005 | [4] -0.071 | [5] -0.229 | [6] 0.021 | [7] 0.075 | [8] 0.046 | [9] -0.029

CCDC59 (UniProt Q9P031)
inactive: [1] 0.024 | [2] 0.301 | [10] -0.008 | [3] 0.225 | [4] -0.124 | [5] -0.013 | [6] -0.066 | [7] -0.054 | [8] -0.034 | [9] -0.234

C19orf54 (UniProt Q5BKX5)
inactive: [1] -0.025 | [2] -0.278 | [10] 0.024 | [3] -0.094 | [5] 0.123 | [8] -0.125 | [9] 0.053

CNN1 (UniProt P51911)
inactive: [2] -0.051 | [10] 0.047 | [3] -0.048 | [4] -0.055 | [5] 0.182 | [6] -0.14 | [7] 0.059 | [8] -0.068 | [9] 0.172

CASP7 isoform 3 (UniProt P55210)
inactive: [6] 0.282 | [9] 0.234

CEBPZOS (UniProt A8MTT3)
inactive: [1] 0.111 | [3] -0.021 | [4] -0.014 | [5] -0.085 | [6] 0.004 | [7] 0.098 | [8] -0.037 | [9] -0.045

CRTC3 (UniProt Q6UUV7)
active: [5] -0.86
inactive: [2] 0.015 | [10] -0.059 | [4] 0.202 | [7] -0.107 | [8] 0.078

CNRIP1 (UniProt Q96F85)
inactive: [4] 0.075 | [5] 0.282 | [6] 0.002 | [7] -0.223 | [8] 0.054

CFAP47 (UniProt Q6ZTR5)
Sequence of UniProt Q6ZTR5 (Q6ZTR5 whole entry, looked up): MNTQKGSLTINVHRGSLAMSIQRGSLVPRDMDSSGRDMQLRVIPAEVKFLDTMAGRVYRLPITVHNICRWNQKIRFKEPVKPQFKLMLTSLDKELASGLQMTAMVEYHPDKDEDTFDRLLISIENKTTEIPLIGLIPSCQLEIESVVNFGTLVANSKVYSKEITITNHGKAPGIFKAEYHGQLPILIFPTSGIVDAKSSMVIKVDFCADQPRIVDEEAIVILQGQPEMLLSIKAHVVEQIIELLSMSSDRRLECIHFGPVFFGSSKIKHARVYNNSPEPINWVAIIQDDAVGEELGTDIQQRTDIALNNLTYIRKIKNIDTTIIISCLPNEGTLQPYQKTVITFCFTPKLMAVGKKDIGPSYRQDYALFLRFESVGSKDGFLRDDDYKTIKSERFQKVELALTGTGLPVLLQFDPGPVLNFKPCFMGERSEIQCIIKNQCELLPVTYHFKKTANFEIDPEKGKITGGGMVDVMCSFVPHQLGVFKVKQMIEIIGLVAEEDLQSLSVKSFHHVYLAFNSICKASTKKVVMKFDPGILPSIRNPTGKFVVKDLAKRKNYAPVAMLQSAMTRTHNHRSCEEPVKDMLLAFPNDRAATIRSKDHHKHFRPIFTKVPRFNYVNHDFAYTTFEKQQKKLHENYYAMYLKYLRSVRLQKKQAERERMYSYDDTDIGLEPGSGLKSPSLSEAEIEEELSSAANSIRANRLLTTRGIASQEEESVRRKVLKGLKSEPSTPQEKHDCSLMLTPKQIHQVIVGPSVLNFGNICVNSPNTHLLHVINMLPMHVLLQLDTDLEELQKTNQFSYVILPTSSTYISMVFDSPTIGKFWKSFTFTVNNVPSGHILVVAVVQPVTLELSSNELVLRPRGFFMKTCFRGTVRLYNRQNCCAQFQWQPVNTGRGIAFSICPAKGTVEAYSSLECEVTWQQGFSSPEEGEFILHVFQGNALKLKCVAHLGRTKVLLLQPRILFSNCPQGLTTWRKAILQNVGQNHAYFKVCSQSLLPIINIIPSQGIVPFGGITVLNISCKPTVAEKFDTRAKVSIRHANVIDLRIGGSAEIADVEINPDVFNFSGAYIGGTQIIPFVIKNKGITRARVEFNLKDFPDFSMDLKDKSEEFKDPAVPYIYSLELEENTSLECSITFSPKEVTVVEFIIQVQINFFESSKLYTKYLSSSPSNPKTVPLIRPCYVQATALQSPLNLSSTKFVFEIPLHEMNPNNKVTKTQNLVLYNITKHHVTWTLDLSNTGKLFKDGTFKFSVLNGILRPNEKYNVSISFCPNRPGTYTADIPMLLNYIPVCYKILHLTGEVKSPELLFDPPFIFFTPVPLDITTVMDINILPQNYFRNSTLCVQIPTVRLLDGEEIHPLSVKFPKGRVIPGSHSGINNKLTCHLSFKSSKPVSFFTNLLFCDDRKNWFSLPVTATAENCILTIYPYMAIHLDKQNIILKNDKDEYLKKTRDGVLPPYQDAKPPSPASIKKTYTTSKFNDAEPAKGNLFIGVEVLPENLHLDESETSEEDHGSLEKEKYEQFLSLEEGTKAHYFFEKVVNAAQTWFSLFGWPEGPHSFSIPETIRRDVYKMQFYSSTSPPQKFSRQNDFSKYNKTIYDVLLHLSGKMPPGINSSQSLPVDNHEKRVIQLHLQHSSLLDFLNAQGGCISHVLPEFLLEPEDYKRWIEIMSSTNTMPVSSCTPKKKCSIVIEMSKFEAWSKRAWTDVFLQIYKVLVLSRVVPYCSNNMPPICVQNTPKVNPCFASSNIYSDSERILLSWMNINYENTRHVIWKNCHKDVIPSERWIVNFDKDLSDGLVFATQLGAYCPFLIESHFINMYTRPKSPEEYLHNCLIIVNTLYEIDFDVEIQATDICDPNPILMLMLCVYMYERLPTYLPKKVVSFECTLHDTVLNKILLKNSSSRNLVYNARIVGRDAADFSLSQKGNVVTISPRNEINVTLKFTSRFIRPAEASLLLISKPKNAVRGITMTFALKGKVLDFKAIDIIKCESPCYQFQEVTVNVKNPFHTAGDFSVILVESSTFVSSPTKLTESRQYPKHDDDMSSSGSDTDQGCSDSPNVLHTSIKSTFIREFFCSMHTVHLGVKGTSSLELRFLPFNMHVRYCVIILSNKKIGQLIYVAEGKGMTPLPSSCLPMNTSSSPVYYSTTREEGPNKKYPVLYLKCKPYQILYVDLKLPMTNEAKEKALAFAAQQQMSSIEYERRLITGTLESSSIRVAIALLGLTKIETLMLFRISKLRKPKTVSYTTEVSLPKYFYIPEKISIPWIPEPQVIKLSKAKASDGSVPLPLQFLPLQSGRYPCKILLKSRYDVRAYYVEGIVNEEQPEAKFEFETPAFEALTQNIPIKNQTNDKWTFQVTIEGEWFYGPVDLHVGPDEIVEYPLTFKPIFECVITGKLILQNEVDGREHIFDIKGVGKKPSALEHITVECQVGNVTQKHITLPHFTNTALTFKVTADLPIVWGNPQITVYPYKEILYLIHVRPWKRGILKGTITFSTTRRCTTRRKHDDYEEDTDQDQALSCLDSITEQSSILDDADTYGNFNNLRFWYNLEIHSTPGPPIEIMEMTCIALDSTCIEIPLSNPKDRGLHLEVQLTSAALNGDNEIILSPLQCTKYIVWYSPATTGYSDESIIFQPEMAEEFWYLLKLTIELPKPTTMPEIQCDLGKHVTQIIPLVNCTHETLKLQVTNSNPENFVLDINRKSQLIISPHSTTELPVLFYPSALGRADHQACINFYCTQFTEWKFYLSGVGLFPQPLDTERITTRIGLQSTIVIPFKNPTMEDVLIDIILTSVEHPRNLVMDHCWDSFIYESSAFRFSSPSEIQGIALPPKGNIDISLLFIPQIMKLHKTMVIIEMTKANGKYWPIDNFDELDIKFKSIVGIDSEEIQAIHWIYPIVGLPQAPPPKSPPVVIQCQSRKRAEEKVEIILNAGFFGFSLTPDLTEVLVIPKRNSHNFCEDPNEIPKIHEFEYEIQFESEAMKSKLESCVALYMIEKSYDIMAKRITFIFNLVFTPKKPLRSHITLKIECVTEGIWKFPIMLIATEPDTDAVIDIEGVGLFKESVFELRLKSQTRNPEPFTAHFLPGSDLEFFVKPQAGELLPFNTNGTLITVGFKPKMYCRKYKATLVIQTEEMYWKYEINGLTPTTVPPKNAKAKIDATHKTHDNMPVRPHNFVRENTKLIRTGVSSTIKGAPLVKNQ
inactive: [3] -0.496 | [5] 0.031 | [8] -0.106

CRMP1 isoform 2 (UniProt Q14194)
Sequence of UniProt Q14194 (Q14194 whole entry, looked up): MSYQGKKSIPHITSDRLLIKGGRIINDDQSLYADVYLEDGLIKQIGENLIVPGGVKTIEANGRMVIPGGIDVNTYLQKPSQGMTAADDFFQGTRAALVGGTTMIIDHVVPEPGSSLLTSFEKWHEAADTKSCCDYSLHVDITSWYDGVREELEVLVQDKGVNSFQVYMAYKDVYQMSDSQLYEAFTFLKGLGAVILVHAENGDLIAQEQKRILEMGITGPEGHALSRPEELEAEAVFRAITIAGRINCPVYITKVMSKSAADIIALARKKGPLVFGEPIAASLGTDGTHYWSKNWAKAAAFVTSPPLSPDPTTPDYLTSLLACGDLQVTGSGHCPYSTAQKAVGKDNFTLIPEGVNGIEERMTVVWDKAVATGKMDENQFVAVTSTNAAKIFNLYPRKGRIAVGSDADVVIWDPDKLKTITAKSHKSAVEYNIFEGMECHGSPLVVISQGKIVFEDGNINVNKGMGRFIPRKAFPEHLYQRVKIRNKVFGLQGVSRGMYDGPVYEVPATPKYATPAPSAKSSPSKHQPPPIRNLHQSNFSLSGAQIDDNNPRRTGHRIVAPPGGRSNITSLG
inactive: [2] 0.067 | [10] -0.045 | [3] 0.172 | [6] -0.407 | [9] 0.107

CARD9 (UniProt Q9H257)
inactive: [1] -0.062 | [3] 0.169

CDK2AP2 (UniProt O75956)
Sequence of UniProt O75956 (O75956 whole entry, looked up): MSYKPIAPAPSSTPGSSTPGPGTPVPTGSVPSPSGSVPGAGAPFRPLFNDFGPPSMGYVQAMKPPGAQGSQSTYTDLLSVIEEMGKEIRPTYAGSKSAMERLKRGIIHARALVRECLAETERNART
inactive: [1] 0.078 | [10] -0.022 | [3] -0.043 | [4] -0.019 | [6] -0.009 | [7] -0.11

CCND3 (UniProt P30281)
inactive: [10] -0.035 | [3] -0.036 | [4] -0.043 | [5] -0.276 | [7] 0.012 | [8] 0.083 | [9] 0.03
